Experimental data taken from the supplement of paper PMC11732987, “Enantioselective OTUD7B fragment discovery through chemoproteomics screening and high-throughput optimisation” (Communications Chemistry, 2025).

Columns and labels:
Assay in all cases: log2 ratio of Biotin-Ahx-Ub-VS probe labelling (fragment/DMSO); higher = less target engagement (more negative = stronger competition), active = hit call of the paper (q ≤ 0.05, log2 ratio ≤ -1)
Settings in all cases: compound concentration: 200 uM; treatment time: 3 h
ALG13 = target: T1, ALG13 (UniProt Q9NP73)
T1 sequence (whole entry): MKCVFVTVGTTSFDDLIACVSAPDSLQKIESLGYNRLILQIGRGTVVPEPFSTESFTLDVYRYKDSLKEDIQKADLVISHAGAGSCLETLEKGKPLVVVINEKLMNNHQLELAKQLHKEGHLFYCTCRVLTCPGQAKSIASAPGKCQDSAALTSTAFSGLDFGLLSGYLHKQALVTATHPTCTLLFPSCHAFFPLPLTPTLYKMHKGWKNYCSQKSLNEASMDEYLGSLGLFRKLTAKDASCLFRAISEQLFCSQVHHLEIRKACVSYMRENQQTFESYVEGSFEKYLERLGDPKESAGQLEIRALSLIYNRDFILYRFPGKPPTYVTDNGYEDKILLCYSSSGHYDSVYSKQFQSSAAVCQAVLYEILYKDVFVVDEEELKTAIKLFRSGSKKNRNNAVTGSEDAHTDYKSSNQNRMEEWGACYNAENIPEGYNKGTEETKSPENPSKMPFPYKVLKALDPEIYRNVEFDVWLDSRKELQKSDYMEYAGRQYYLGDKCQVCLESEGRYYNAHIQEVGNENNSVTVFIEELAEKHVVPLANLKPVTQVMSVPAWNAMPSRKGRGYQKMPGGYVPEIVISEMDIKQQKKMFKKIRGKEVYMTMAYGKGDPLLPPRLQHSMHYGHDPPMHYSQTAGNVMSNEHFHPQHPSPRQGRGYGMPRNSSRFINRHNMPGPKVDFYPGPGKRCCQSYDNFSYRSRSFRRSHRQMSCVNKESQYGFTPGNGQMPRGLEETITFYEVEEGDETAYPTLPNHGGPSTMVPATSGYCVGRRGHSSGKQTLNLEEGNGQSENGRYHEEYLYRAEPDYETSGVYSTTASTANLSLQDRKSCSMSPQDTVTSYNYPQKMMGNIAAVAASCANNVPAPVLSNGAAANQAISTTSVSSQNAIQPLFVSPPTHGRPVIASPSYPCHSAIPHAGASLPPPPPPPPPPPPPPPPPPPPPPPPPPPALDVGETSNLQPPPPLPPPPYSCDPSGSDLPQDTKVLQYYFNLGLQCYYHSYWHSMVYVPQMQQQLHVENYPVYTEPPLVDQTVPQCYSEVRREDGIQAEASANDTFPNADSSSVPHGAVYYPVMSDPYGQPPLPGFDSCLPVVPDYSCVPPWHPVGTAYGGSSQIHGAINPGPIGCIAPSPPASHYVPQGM
Summary of the method: (§1)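 Average log2 ratios of fragment over vehicle were obtained by unpaired t-test from global-median-normalised Spectronaut label-free quantities. Proteins with ≥2 unique peptides were included. HEK293T lysate (495 µg per sample) was treated in triplicate with fragment at 200 µM or vehicle for 3 h, then with Biotin-Ahx-Ub-VS at 0.5 µM final for 1 h, and labelled DUBs were NeutrAvidin-enriched and run by diaPASEF LC-MS/MS.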

ATXN3 = ATXN3 (UniProt P54252)
ATXN3, sequence (P54252 whole entry): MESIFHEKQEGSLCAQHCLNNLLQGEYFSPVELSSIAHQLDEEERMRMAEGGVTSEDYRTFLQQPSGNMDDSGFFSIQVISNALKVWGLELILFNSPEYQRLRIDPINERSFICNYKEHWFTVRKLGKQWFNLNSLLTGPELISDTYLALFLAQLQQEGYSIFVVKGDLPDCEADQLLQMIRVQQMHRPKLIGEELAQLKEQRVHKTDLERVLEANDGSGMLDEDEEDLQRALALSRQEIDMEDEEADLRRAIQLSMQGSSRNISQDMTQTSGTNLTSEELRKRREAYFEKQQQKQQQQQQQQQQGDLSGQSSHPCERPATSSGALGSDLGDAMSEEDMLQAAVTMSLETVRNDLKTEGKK
Summary of the method: as §1

BAP1 = target: T2, BAP1 (UniProt Q92560)
T2 sequence (whole entry): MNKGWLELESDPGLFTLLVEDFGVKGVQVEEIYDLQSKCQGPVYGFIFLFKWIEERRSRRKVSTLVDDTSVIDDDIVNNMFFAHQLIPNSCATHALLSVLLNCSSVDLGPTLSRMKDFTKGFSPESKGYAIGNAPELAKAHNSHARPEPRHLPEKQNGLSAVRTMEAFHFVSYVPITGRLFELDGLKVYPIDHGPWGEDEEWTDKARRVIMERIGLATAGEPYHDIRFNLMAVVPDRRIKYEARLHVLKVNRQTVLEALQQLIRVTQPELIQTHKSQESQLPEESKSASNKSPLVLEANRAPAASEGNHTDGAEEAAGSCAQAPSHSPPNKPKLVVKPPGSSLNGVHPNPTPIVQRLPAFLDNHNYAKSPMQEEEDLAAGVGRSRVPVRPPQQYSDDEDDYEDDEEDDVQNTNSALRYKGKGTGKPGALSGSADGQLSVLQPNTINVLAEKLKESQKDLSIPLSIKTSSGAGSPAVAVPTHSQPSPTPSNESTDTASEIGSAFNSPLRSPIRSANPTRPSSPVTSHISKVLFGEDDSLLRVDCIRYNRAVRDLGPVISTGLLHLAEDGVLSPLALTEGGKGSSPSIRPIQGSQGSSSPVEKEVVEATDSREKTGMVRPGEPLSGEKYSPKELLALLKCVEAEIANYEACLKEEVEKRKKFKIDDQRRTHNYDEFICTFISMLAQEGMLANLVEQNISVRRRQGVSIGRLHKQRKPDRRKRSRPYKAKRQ
Summary of the method: as §1

EIF3F = EIF3F (UniProt O00303)
EIF3F, sequence (O00303 whole entry): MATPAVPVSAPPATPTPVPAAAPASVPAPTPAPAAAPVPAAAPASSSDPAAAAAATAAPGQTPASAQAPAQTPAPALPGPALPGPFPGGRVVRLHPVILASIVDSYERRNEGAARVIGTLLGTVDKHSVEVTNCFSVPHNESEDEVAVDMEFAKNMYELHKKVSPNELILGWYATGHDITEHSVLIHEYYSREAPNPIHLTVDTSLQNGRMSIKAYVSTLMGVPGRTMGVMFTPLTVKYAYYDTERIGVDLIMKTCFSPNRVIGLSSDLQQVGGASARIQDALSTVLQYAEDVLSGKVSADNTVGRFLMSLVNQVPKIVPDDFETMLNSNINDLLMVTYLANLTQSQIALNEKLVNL
Summary of the method: as §1

EIF3H = EIF3H (UniProt O15372)
EIF3H, sequence (O15372 whole entry): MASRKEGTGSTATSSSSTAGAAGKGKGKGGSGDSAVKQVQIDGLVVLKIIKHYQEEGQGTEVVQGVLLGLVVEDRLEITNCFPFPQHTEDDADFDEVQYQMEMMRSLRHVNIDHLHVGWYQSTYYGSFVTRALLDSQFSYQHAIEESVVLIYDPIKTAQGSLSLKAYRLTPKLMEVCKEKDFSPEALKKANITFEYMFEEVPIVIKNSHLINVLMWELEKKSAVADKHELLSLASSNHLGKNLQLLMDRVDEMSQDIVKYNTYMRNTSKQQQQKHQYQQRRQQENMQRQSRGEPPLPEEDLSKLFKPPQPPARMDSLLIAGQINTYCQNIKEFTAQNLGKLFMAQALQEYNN
Summary of the method: as §1

FAM105A = target: T3, FAM105A (UniProt Q9NUU6)
T3 sequence (whole entry): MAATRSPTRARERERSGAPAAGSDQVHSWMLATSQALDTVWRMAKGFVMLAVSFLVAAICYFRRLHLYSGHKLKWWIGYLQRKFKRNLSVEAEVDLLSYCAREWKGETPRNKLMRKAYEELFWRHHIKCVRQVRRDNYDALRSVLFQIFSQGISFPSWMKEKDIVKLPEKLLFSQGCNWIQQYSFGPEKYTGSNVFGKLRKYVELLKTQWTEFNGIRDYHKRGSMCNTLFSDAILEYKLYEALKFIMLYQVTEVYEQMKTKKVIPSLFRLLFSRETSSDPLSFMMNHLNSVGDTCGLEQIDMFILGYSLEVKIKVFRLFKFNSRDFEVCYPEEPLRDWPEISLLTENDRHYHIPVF
Summary of the method: as §1

OTUB1 = OTUB1 (UniProt Q96FW1)
OTUB1, sequence (Q96FW1 whole entry): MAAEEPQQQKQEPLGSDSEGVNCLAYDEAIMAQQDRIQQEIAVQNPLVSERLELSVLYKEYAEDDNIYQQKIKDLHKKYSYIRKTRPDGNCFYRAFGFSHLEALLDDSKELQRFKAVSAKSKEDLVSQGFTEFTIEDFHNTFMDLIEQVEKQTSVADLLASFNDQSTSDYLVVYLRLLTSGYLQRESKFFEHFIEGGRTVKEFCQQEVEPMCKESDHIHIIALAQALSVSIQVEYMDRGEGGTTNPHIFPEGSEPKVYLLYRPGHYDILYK
Summary of the method: as §1

OTUD4 = target: T4, OTUD4 (UniProt Q01804)
T4 sequence (whole entry): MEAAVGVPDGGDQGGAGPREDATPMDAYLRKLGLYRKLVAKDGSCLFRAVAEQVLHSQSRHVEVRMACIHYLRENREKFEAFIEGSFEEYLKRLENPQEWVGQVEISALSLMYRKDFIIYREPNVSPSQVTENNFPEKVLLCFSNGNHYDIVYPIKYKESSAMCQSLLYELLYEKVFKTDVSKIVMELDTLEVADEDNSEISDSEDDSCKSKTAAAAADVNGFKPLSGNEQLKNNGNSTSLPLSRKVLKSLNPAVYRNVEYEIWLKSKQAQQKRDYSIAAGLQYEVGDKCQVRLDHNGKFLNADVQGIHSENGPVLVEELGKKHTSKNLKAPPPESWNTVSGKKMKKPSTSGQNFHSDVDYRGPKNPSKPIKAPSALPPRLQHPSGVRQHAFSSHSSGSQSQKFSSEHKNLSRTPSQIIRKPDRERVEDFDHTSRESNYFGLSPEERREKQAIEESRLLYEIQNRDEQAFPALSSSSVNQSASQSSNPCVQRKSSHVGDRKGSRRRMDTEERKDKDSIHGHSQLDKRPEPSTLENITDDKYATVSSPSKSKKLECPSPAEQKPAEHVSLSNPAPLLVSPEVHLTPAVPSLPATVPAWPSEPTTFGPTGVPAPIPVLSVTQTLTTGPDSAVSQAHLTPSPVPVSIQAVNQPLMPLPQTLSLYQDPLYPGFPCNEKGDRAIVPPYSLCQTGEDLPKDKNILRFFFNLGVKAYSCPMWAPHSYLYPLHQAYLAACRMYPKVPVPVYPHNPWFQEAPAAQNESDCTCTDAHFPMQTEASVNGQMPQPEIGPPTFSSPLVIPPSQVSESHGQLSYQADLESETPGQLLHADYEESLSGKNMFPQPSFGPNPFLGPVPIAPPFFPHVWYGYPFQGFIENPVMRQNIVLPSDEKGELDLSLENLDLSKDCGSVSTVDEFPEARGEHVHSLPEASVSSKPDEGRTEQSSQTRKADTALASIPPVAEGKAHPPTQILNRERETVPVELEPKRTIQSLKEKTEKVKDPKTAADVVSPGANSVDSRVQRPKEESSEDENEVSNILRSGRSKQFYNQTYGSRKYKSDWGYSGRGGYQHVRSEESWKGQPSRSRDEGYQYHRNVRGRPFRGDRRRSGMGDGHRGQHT
Summary of the method: as §1

OTUD5 = target: T5, OTUD5 (UniProt Q96G74)
T5 sequence (whole entry): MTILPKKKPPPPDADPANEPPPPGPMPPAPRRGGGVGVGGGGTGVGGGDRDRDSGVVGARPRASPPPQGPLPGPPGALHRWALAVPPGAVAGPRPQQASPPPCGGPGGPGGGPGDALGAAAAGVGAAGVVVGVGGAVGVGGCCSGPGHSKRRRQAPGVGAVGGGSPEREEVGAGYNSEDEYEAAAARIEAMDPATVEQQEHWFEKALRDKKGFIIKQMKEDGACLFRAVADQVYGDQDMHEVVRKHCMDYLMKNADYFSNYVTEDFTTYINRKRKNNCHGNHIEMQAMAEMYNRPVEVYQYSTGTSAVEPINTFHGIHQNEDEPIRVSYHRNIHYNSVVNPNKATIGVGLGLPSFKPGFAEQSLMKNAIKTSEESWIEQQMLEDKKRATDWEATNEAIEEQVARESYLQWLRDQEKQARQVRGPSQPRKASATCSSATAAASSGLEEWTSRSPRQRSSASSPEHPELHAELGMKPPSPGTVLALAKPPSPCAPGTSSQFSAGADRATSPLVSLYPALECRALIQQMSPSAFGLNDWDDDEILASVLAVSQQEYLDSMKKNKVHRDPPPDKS
Summary of the method: as §1

Measured: log2 ratio of Biotin-Ahx-Ub-VS probe labelling

O=C(CCl)N1CCC(O)(Cc2ccc(F)cc2)C1 (centres undefined)
inactive: ALG13 -0.581 | ATXN3 -0.456 | BAP1 -0.845 | EIF3F -0.133 | EIF3H -0.189 | FAM105A -0.0755 | OTUB1 -0.0952 | OTUD4 -0.135 | OTUD5 -0.233
